# Screening data (PubChem BioAssay)
# Dicer processing: blocks human Dicer maturation of pre-miR-21. cat-ELCCA pre-miR-21 Dicer processing, chemiluminescence; hits give high values. z-score at 25 µM. hit rate 6% among 47,000. Q9UPY3; in the data active = z-score above about 3, passing the limit was not always enough;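 also: plate controls were vehicle for no effect and no enzyme for full effect; higher signal means more uncleaved substrate so more Dicer inhibition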
# Target sequence (Q9UPY3 whole entry, looked up): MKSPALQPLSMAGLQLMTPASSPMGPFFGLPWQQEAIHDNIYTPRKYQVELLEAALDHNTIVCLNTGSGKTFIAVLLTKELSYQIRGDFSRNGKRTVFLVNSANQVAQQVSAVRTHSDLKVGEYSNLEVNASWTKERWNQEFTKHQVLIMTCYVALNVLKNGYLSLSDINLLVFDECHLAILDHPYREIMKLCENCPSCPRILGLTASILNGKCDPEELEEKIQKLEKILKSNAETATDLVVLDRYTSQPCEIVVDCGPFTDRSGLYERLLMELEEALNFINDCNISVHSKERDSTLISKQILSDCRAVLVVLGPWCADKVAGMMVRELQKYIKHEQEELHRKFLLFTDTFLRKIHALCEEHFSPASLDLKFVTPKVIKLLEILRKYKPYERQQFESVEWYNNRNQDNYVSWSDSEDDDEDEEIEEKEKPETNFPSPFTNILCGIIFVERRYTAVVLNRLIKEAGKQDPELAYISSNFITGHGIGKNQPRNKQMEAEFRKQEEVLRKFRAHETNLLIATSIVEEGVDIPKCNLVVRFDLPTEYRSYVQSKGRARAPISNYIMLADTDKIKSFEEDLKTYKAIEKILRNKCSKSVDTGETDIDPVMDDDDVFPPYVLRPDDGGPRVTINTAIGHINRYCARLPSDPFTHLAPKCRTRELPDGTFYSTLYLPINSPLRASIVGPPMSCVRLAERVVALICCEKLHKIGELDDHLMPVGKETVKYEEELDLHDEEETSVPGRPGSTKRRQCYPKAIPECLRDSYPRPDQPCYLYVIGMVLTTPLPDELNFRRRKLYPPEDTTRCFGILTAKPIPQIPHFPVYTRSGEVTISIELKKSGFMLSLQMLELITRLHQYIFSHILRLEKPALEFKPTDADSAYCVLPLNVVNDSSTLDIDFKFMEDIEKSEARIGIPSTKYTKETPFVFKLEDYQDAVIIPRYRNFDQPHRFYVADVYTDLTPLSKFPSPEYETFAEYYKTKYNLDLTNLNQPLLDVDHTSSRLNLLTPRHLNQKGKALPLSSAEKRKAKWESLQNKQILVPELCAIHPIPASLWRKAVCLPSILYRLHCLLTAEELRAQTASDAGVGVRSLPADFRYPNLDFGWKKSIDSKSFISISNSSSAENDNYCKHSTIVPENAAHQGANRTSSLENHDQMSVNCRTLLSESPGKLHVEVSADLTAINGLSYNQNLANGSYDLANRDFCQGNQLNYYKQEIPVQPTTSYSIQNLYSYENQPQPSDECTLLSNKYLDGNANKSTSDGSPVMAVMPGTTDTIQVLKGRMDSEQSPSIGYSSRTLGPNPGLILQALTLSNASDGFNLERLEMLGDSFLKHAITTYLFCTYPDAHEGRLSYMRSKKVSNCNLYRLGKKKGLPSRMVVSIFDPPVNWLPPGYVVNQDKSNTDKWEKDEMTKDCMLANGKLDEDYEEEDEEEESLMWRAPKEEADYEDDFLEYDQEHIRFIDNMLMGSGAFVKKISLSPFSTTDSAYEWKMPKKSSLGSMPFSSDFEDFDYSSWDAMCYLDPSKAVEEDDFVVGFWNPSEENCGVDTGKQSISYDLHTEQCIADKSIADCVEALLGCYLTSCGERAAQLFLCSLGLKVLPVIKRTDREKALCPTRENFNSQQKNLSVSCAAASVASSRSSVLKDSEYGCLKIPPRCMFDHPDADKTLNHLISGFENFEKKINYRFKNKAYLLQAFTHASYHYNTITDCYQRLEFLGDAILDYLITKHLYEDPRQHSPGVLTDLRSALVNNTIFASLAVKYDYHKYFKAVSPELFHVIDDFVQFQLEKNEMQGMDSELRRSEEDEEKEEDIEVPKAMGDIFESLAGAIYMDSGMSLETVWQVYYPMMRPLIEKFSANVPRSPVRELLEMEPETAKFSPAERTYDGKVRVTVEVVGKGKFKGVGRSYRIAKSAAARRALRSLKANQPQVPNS
# The depositor's hits bear a star. This excerpt belongs to a sample that is enriched for hits.
SMILES,Dicer processing
Fc1cccc(Cl)c1CN1CCN(Cc2c(F)cccc2Cl)CC1,-3.9
COc1ccc(OC)c(NC2=NCCS2)c1,3.1*
O=c1c2ccccc2nc(/C=C/c2ccc3c(c2)OCO3)n1-c1ccccc1O,2.7
COc1ccc(O)c(C(C)(C)C)c1,3.8*
CSc1ncccc1C1=N/C(=C\N(C)C)C(=O)O1,-1.2
COc1ccc(Br)c(NC2=NCCS2)c1,-0.17
CC(=O)OCC1=C(C(=O)O)N2C(=O)[C@@H](N)[C@H]2SC1,0.18
O=c1c2ccccc2nc(/C=C/c2ccc([N+](=O)[O-])o2)n1-c1ccc(O)cc1,0.79
COc1ccc(OC)c(C(O)C(C)N)c1 (centres undefined),0.13
COc1ccccc1OCCCn1cc(C(=O)c2cccs2)c2ccccc21,2.2
O=S(=O)(c1ccc(Cl)cc1Cl)N1CCCC1c1cccnc1 (centres undefined),-0.7
Cc1cc(OC(=O)N(C)C)nc(SCc2c(F)cccc2Cl)n1,0.04
CC(=O)OC1C[C@@H]2CCC3C4CCC(OC(C)=O)C4(C)CCC3C2(C)C/C1=C\c1ccccc1 (some centres undefined),-0.32
O=[N+]([O-])/C=C/c1cccc(C(F)(F)F)c1,0.19
O=C1/C(=C/c2ccccc2)C[C@@]2(O)[C@H]3Cc4ccc(O)c5c4[C@@]2(CCN3CC2CC2)[C@H]1O5,-0.37
C=C1CC2(C)C(=CC1=O)CCC1C2CCC2(C)C(OC(=O)OCC)CCC12 (centres undefined),-1.4
CC(=O)OC1CCC2C3CCC4CC(=O)[C@H](OC(C)=O)CC4(C)C3CCC12C (some centres undefined),-2
CC(=O)NC1CCSC1=O (centres undefined),0.01
